SMILES strings stand for the structures. The panel holds about 83,000 compounds, 20% with a hit somewhere; the sample as a whole holds those more often.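 In brief: 96-well plates, 48 h treatment, single concentration, percent growth endpoint.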 Activity calls are given as the source filed them. The calls were made as follows: active = growth percent below 10; inactive = the rest.

The subject of the assay is HL-60(TB) leukemia. The assay can be described thus: NCI-60 one-dose screen, 48 h (100 = growth as untreated, 0 = no growth, -100 = all killed). The note with it: 10 µM unless noted.
Regarding `CC(=O)/C(N=Nc1ccc(S(=O)(=O)c2ccc(N=N/C(C(C)=O)=C(/C)O)cc2)cc1)=C(\C)O`, the growth was 88.5% (inactive).
As for `O=C(O)CCCc1ccccc1`, the growth was 109% (inactive).
In the case of `CCN1C(=O)N(c2ccccc2)C2NC(=S)N(/N=C/C=C/c3ccccc3OC)C21` (configuration not stated), the growth was -44.9% (active).
With `O=C(Nc1cccc(Cn2c(=O)[nH]c3ccc(Oc4ncccn4)cc3c2=O)c1)c1cc(Cl)cc(Cl)c1` the figure was 98.5% (inactive); with `Cc1ccc(OCCn2ccc(=O)n(CCOc3ccc(Cl)cc3C(=O)c3cc(C)cc(C)c3)c2=O)cc1`, 33.4% (inactive); with `COc1cc(-c2ncn(/C=C\c3nnco3)n2)cc(C(F)(F)F)c1`, 11.2% (inactive).
With `COc1cc(/C=C2\C(=O)Nc3ccc(Br)cc32)cc(OC)c1OC` the figure was 73.5% (inactive); with `CCN1C(=O)/C(=C/C=C/N(C)c2ccccc2)SC1=S`, 78.2% (inactive).
Take `O=C(Cn1c2ccccc2c2ccncc21)N/N=C/c1cc(O)c(O)c(O)c1`: the growth was 85.1% (inactive).
Turning to `O=C(COc1ccc(/C=C2\CSc3ccccc3C2=O)cc1)Nc1nccs1`, the growth was -22.4% (active).
In the case of `CC(=O)Nc1ccc(Cl)cc1Cl`, the growth is 109% (inactive).
To `C=C(c1ccc(N(C)C)cc1)c1ccc(N(C)C)cc1` belongs -6.12% (active); to `CCN1CCN(CC(=O)Nc2nc3ccc(NCc4ccc(F)cc4)cc3s2)CC1`, 96.4% (inactive).
With `O=C1CCCCC=C1C[N+](=O)[O-]` the figure was 0.0104% (active).
Turning to `O=C(CCl)N(c1ccccc1)c1ccccc1`, the growth is 101% (inactive).
For the compound `O=C1OC(/C=C/c2ccccc2)=NC/1=C/c1ccccc1[N+](=O)[O-]`, the growth was 96.2% (inactive).
For the compound `Cc1nn(-c2ccccc2)cc1/C=C1\SC(N2CCCCC2)=NC1=O`, the growth was 93% (inactive).
To `CCN(CC)CCOCC[C@H]1CC[C@H]2[C@@H]3[C@H](C)Cc4cc(OS(N)(=O)=O)ccc4[C@H]3CC[C@]12C` belongs -74.9% (active).
With `Oc1ccccc1\C=N/N=C/C=C/c1ccccc1` the figure was 38.5% (inactive); with `CC12CCC3c4ccc(O)cc4CCC3C1CCC2=O` (configuration not stated), 79.4% (inactive).
With `CC(=O)c1ccc(NS(=O)(=O)c2cccc(C(=O)Nc3ccc(Br)cc3)c2)cc1` the figure was 47.3% [25 µM] (inactive); with `Cc1cc(NC(=O)c2cccc(C(F)(F)F)c2)ccc1-n1ccc2c(NC(=O)c3ccccc3)nccc21`, 106% (inactive); with `CN[C@@H](C)C(=O)N[C@H]1CCS[C@H]2CC(C)(C)[C@@H](C(=O)N[C@H]3c4ccccc4C[C@H]3OCC#CC#CCO[C@@H]3Cc4ccccc4[C@@H]3NC(=O)[C@H]3N4C(=O)[C@@H](NC(=O)[C@H](C)NC)CCS[C@H]4CC3(C)C)N2C1=O`, -47.4% (active).
For the compound `COc1ccc(CCCc2c3[n+](cc4c(OC)c(OC)ccc24)CCc2cc4c(cc2-3)OCO4)cc1`, the growth is 36.6% (inactive).
With `Nc1ncnc2c1c(C(F)(F)F)cn2[C@@H]1O[C@H](CO)[C@@H](O)[C@H]1O` the figure was -26.1% (active).
With `COc1ccc2c(c1)C/C(=C\c1cc(-c3cc(OC)c(OC)c(OC)c3)n[nH]1)C2=O` the figure was 79% (inactive).
To `Cc1cc2ccccc2c2cc3ccccc3cc12` belongs 49.4% (inactive).
